# Sampled rows, rich in hits. Any-hit rate of the full collection: about 2.8%.
# PAX8 inh HTS: inhibitors of PAX8 transcriptional activity in RMG-I cells. RMG-I TPO-luciferase reporter, SteadyGlo, 24 h. inhibition, % at 12.6 µM. hit rate 1.2% among 360,000. AID 652154;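 active means mean replicate inhibition at least 60% with every replicate also reaching 60%; inconclusive means only one of the two criteria is met; inactive means mean below 60% and not all replicates reaching 60%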;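 further: luciferase light reporting Pax8 driven TPO promoter activity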
# Env fusion inh: HIV envelope-mediated fusion inhibition. AID 651610. inhibition, % at 12.3 µM. hit rate 1.1% among 360,000. HeLa-JRFL Env/CEM21 cell fusion, luciferase;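 active means mean replicate inhibition score of at least 50 and every replicate individually at or above 50; inconclusive means only one of the two criteria met; inactive means mean below 50 and not all replicates reaching 50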
# N-glyco inh: N-linked glycosylation inhibition | hit rate 0.23% among 360,000 | reporter increase, % at 12.5 µM | D54 ERlucT glycosylation luciferase reporter, 24 h; percent of 100 nM tunicamycin response | AID 588692;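 active means mean luciferase reporter signal, scaled so untreated is 0 and the glycosylation-blocking control 100, at or above a set limit in every replicate; inconclusive means mean reaches the limit but not every replicate does; inactive means mean below the limit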;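 further: luciferase carries N-glycosylation sites so blocking glycosylation raises the light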
# Shn3 inh set2: reduces Shn3 3'UTR luciferase signal in osteoblasts; inhibition, % at 12.5 µM; AID 588674; hit rate 0.52% among 360,000; Clone20 osteoblast Shn3 3'UTR firefly luciferase, 24 h;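 active means mean inhibition of at least 75% with every replicate also reaching 75%; inconclusive means mean inhibition at least 75% but some replicate below; inactive means mean inhibition below 75%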
# EBV LMP1 NFkB: reduces LMP1-driven NF-kappaB luciferase signal | LMP1-induced NF-kappaB luciferase reporter cells, luminescence | inhibition, % at 12.5 µM | hit rate 0.69% among 350,000 | AID 504558; in the data active means inhibition above about 41%; inconclusive means no clear call, values can overlap the other calls
# NSD2 inh: inhibitors of human histone methyltransferase NSD2; O96028; inhibition, % at 12.5 µM; NSD2 peptide methylation, AlphaScreen, 120 min; AID 743445; hit rate 0.54% among 310,000; in the data active means inhibition above about 50%
# Numbers stand for hits; 0 = inactive; ? = inconclusive; - = no result shown; [ ] = another dose, or the depositor's remark.
SMILES,PAX8 inh HTS,Env fusion inh,N-glyco inh,Shn3 inh set2,EBV LMP1 NFkB,NSD2 inh
CN(C)c1ccc(C=c2c3ccccc3n3c2cc(-c2ccc(Cl)cc2)[n+]3C)cc1,78,0,?,?,0,-
COc1cc(/C=N/Nc2nnc3c(n2)[nH]c2ccccc23)ccc1O,80,-,0,0,0,0
CN1CCN(S(=O)(=O)c2ccc3c(c2)OCCO3)CC1,-,-,0,0,0,0
C[C@@H]1CN([C@H](C)CO)C(=O)c2ccccc2-c2ccccc2CO[C@H]1CN(C)S(=O)(=O)c1ccccc1F,0,0,-,-,-,-
Cn1c(NCCCN2CCOCC2)nc2c1c(=O)n(Cc1ccc(Cl)cc1Cl)c(=O)n2C,-,63,0,0,0,0
C[C@H](CO)N1C[C@H](C)[C@H](CN(C)Cc2ccncc2)OCCCC[C@H](C)Oc2ccc(NC(=O)Nc3ccc(C(F)(F)F)cc3)cc2C1=O,70.7,0,-,-,-,-
Cc1ccc(NC(=O)CO/N=C(\N)c2ccccc2)cc1C,0,-,0,89,0,0
COc1ccc(NC(=O)N(C)C[C@H]2OCCCC[C@@H](C)Oc3ccc(NC(=O)Nc4ccc(C(F)(F)F)cc4)cc3C(=O)N([C@@H](C)CO)C[C@H]2C)cc1,0,0,-,-,-,-
C[C@H](CO)N1C[C@H](C)[C@@H](CN(C)Cc2ccccc2)Oc2ncc(-c3cccc(F)c3)cc2C1=O,-,0,-,-,-,-
C[C@@H](NC(=O)C[C@@H]1C=C[C@@H](NC(=O)C2CC2)[C@@H](CO)O1)c1ccccc1,0,0,-,-,-,-
CC1C/C(=N\NC(=O)c2ccc(NS(=O)(=O)c3ccc(Br)cc3)cc2)CC(C)(C)C1 (stereo not drawn),86,0,0,0,0,0
O=C(C[C@@H]1C=C[C@H](NC(=O)c2ccc(F)cc2)[C@H](CO)O1)NCCc1ccncc1,0,0,-,-,-,-
NC(=O)CSc1nc2cc3c(cc2c(=O)n1CCCC(=O)NCc1ccc2c(c1)OCO2)OCO3,-,0,0,0,45,0
C[C@@H]1CN([C@H](C)CO)C(=O)CCCn2cc(nn2)CO[C@@H]1CN(C)Cc1ccc(C(=O)O)cc1,0,-,-,-,-,-
CCOC(=O)Cn1c(COc2ccccc2OC)[n+](C)c2ccccc21,0,0,0,0,-,0
CC1CN(c2cc(=O)n(-c3ccccc3)c(=O)[nH]2)CC(C)O1 (stereo not drawn),0,0,0,0,61,-
Cc1cc(C)cc(N(CC(=O)N2CCc3ccccc32)S(=O)(=O)c2c(C)noc2C)c1,0,0,0,0,0,-
CCCNC(=O)N1[C@H](C#N)[C@H](c2ccc(-c3ccc(C(=O)N(C)C)cc3)cc2)[C@@H]1CO,0,68[16.7 µM],-,-,-,-
CCNC(=O)N(CC)C[C@H]1N[C@@](C)(C(=O)OC)[C@H]2C(=O)N(Cc3ccccc3)C(=O)[C@@H]12,0,0,0,0,0,-
N#CN=CN1CC=C(c2ccc(Cl)cc2)CC1,0,62.9,0,0,0,0
Oc1c(N=NC(=S)Nc2ccccc2F)c2ccccc2n1Cc1ccc(Cl)cc1,0,0,0,0,0,0
COc1cc(SC)ccc1C(=O)Nc1ccc(Cl)cn1,0,0,0,0,68,0
CN1CCC(N(C)C(=O)c2ccc(Cl)c(S(=O)(=O)N3CCCCC3)c2)CC1,0,0,0,0,0,0
CCCCC(=O)NC(c1ccco1)c1cc(Cl)c2cccnc2c1O (stereo not drawn),0,0,0,0,0,0
COc1ccc(C(C(=O)NC(C)(C)C)N(C[C@H]2CC[C@@H]([C@@H]3CC[C@H](CO)O3)O2)C(=O)c2ccccc2)cc1 (stereo partly drawn),0,62,0,0,0,-
SMILES,PAX8 inh HTS,Env fusion inh,N-glyco inh,Shn3 inh set2,EBV LMP1 NFkB,NSD2 inh
CN(C[C@H](Cc1ccccc1)N(C[C@@H](CC1CCCCC1)N(CCc1ccccc1)N=O)N=O)N=O,0,56,0,0,0,-
CC(C)NC(=O)N(C)C[C@H]1Oc2ccc(NC(=O)C3CC3)cc2CC(=O)N([C@H](C)CO)C[C@H]1C,0,0,-,-,-,-
O=C(C[C@H]1C[C@@H]2c3cc(NC(=O)c4ccc5c(c4)OCO5)ccc3O[C@@H]2[C@@H](CO)O1)NCCc1ccccc1,0,0,-,-,-,-
CCNc1ccc(C(=O)OCC)cc1NC(=O)c1cc(S(=O)(=O)N2CCOCC2)ccc1C,-,62,0,0,0,0
CN(Cc1ccccc1)S(=O)(=O)c1ccc(S(=O)(=O)N(Cc2ccc(F)cc2)C2CCCC2)cc1,-,58,0,0,0,0
O=C(C[C@H]1C=C[C@@H](NS(=O)(=O)c2ccc(F)cc2)[C@@H](CO)O1)NCCN1CCCCC1,0,0,-,-,-,-
C[C@H](CO)N1C[C@H](C)[C@H](CN(C)Cc2ccccc2)Oc2ccc(NC(=O)Nc3cccc4ccccc34)cc2CC1=O,0,60.2[16.7 µM],-,-,-,-
COc1ccc(S(=O)(=O)Nc2ccc3c(c2)C(=O)N([C@@H](C)CO)C[C@H](C)[C@H](CN(C)C(=O)Cc2ccccc2)OCCCC[C@@H](C)O3)cc1,0,0,-,-,-,-
CC=Cc1ccc2n(c1=O)C[C@H]1[C@H](CO)[C@@H](C(=O)NCCC)[C@@H]2N1C(=O)c1ccccc1F (mixture of isomers),0,-,-,-,-,-
O=C(O)C1C=CC(C(=O)O)c2ccccc21 (stereo not drawn),93,0,0,0,0,0
COc1ccc(S(=O)(=O)N(C)C[C@H]2OCCCC[C@@H](C)Oc3ccc(NC(=O)Nc4cccc5ccccc45)cc3C(=O)N([C@@H](C)CO)C[C@H]2C)cc1,0,0,-,-,-,-
O=C(C[C@@H]1C[C@@H]2c3cc(NC(=O)NC4CCCC4)ccc3O[C@@H]2[C@H](CO)O1)NCc1ccccc1F,0,0,-,-,-,-
COc1cc(-c2cnc3c(NC=O)cc(-c4ccc(C)cc4)cn23)cc(OC)c1OC,90.1,0,0,0,-,0
O=C(Nc1cccc(N2C(=O)C=CC2=O)c1)c1cccs1,66,0,0,0,0,0
Clc1ccc(-n2nnc(-c3nccs3)n2)cc1Cl,0,-,0,0,0,-
CC(C)CC(=O)Nc1ncc([N+](=O)[O-])s1,0,0,0,0,0,0
COc1ccccc1-c1ccc2c(c1)O[C@H](CN(C)Cc1ccc3c(c1)OCO3)[C@H](C)CN([C@@H](C)CO)S2(=O)=O,87.8,0,-,-,-,-
Cc1ccc(S(=O)(=O)Nc2ccc3c(c2)C(=O)N([C@@H](C)CO)C[C@H](C)[C@@H](CN(C)Cc2ccc(C(F)(F)F)cc2)OCCCC[C@@H](C)O3)cc1,97,0,-,-,-,-
C[C@H]1CN([C@@H](C)CO)C(=O)Cc2cc(N(C)C)ccc2O[C@@H]1CN(C)Cc1ccc(C(=O)Nc2ccccc2N)cc1,65,0,-,-,-,-
COc1cc(/C=N/NS(=O)(=O)c2ccc(C)cc2)ccc1OCc1cccc(C(=O)O)c1,91,72,0,0,73,0

# Bioassay records as filed in PubChem BioAssay.
